# In the supplement of paper PMC9135407:
# “And” between values parts separate entries of the source, which are not always exact repeats. Identical values can stand only once. Counter-ions that a name gives are not always drawn. About 620 (11%) of roughly 5,800 compounds showed activity. The list comes from a sample in which actives are over-represented; it also holds similar structures and randomly drawn compounds. Values without a mark were called inactive.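 How the source made its calls: active = score above a cut-off or among the top three wells of a plate; in these data no inactive exceeds 0.85.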
# Tested on: primary human hepatic stellate cells (donor 1)
# Assay: scaled lipid accumulation score (0 = DMSO-like, 1 = nortriptyline-like); higher = stronger HSC inactivation (lipid re-accumulation), active = hit call of the paper
# Conditions: 48 h
# Description: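 Primary lipid accumulation screen in primary human hepatic stellate cell myofibroblasts (donor 1, passage 8) in 384-well plates. 100 nL of library compound was pin-transferred into 30 µL medium in duplicate, and cells were treated for 48 h. The 'Scaled' score combines distance from plate baseline, toxicity and reproducibility penalties, and is normalised to nortriptyline (positive) and DMSO (negative) controls on each plate. A hit is defined as scaled >0.85 or among the top 3 wells per plate.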
# [1] = library stock concentration: 10 mM
# [2] = library stock concentration: 3.33 mM
# [3] = library stock concentration: 1 mM
compound,measurement,setting,value
C=CC(=O)Nc1cc(Nc2nccc(-c3cn(C)c4ccccc34)n2)c(OC)cc1N(C)CCN(C)C [listing 1 of 3 here],scaled lipid accumulation score,[1],≤ 0
C=CC(=O)Nc1cccc(Nc2nc(Nc3ccc(NC4CN(CCF)C4)cc3OC)ncc2C(F)(F)F)c1,scaled lipid accumulation score,[2],≤ -0.009
same,scaled lipid accumulation score,[1],0.811
C=CC(=O)Nc1cc(Nc2nccc(-c3cn(C)c4ccccc34)n2)c(OC)cc1N(C)CCN(C)C [listing 2 of 3 here],scaled lipid accumulation score,library stock concentration: 2 mM,1.01 (active)
C=CC(=O)Nc1cccc(Nc2nc(Nc3ccc(N4CCN(C(C)=O)CC4)cc3OC)ncc2C(F)(F)F)c1,scaled lipid accumulation score,[2],≤ -0.009
same,scaled lipid accumulation score,[1],0.063
C=CC(=O)Nc1cc(Nc2nccc(-c3cn(C)c4ccccc34)n2)c(OC)cc1N(C)CCN(C)C [listing 3 of 3 here],scaled lipid accumulation score,[2],0.983 (active)
"CCN1CCCC1CNC(=O)c1cc(S(N)(=O)=O)ccc1OC (single isomer, unassigned; (-)) [(-)-Sulpiride]",scaled lipid accumulation score,[1],≤ 0
O=C1CCc2c(ccc3ccccc23)O1 [Splitomicin],scaled lipid accumulation score,[1],≤ -0.006
CCCCC[C@@H](O)/C=C/[C@@H]1[C@H](C/C=C\CCCC(=O)O)[C@@H](O)C[C@H]1O [8-iso-15(R)-Prostaglandin F2.alpha.],scaled lipid accumulation score,[3],≤ 0
CCCCC[C@H](O)/C=C/[C@@H]1[C@@H](C/C=C\CCCC(=O)NC(CO)CO)[C@@H](O)C[C@H]1O [Prostaglandin F2.alpha. serinol amide],scaled lipid accumulation score,[3],≤ 0
Nc1ncnc2c1c(I)cn2[C@@H]1O[C@H](CO)[C@@H](O)[C@H]1O [5-Iodotubercidin],scaled lipid accumulation score,[2],≤ 0
CCCCC[C@H](O)/C=C/[C@H]1C=CC(=O)[C@@H]1C/C=C\CCCC(=O)O [Prostaglandin A2],scaled lipid accumulation score,[3],≤ 0 and ≤ -0.021
CC(=O)O.N=C(N)N/N=C/c1c(Cl)cccc1Cl [Guanabenz acetate],scaled lipid accumulation score,[1],0.999 (active)
N=C(N)N/N=C/c1c(Cl)cccc1Cl [Guanabenz acetate],scaled lipid accumulation score,,0.45
same,scaled lipid accumulation score,library stock concentration: 6.9 mM,0.304
same,scaled lipid accumulation score,library stock concentration: 8.7 mM,0.227
same,scaled lipid accumulation score,[1],0.426 and 0.365
N=C(N)NC(=O)Cc1c(Cl)cccc1Cl [Guanfacine HCl],scaled lipid accumulation score,library stock concentration: 7.1 mM,≤ -0.006
N=C(N)N/N=C/c1c(Cl)cccc1Cl [Guanabenz Acetate],scaled lipid accumulation score,[2],≤ 0
same,scaled lipid accumulation score,[1],0.578
N=C(N)NC(=O)Cc1c(Cl)cccc1Cl [Guanfacine hydrochloride],scaled lipid accumulation score,,≤ 0
same,scaled lipid accumulation score,[1],0.148 and 0.048
"CCCCCC#CCC#CCC#CCC#CCCCC(=O)O [5,8,11,14-Eicosatetraynoic acid]",scaled lipid accumulation score,[3],≤ -0.021
CCCCCCCCCCCCCCCC(=O)N[C@H]1CCOC1=O [N-hexadecanoyl-L-Homoserine lactone],scaled lipid accumulation score,[3],≤ 0
CN(C)CCC=C1c2ccccc2C=Cc2ccccc21 [Cyclobenzaprine HCl],scaled lipid accumulation score,[1],0.745
CN(C)CCC=C1c2ccccc2C=Cc2ccccc21 [Cyclobenzaprine hydrochloride],scaled lipid accumulation score,library stock concentration: 6.4 mM,0.579
same,scaled lipid accumulation score,[1],0.568
CN(C)CCC=C1c2ccccc2C=Cc2ccccc21.Cl [Cyclobenzaprine HCl],scaled lipid accumulation score,[2],0.507 (active)
C(=C/CCN(C)C)(/c1c2cccc1)\c3c(cccc3)C=C2.Cl [Cyclobenzaprine hydrochloride],scaled lipid accumulation score,[1],0.991 (active)
C(/c1c2cccc1)(=C/CCN(C)C)\c3c(cccc3)C=C2.Cl [Cyclobenzaprine hydrochloride],scaled lipid accumulation score,,0.86 (active)
CC(C(=O)O)c1ccc(CC2CCCC2=O)cc1 (stereo not given),scaled lipid accumulation score,[1],≤ 0
CC(C(=O)O)c1ccc(CC2CCCC2=O)cc1 (stereo not given) [loxoprofen],scaled lipid accumulation score,[1],0.127
C=C1CC[C@H](O)C/C1=C/C=C1\CCC[C@]2(C)[C@@H]([C@H](C)CCCC(C)(C)O)CC[C@@H]12 [Calcifediol],scaled lipid accumulation score,[2],≤ 0
same,scaled lipid accumulation score,library stock concentration: 5 mM,0.042
same,scaled lipid accumulation score,[1],≤ 0
Nc1nc2c(ncn2[C@@H]2O[C@H](CO)[C@@H](O)[C@@H]2O)c(=O)[nH]1 [Ara-G hydrate],scaled lipid accumulation score,[1],≤ 0
Oc1ccc(OC2CCCCO2)cc1 (stereo not given) [Deoxyarbutin],scaled lipid accumulation score,[2],≤ 0
same,scaled lipid accumulation score,[1],≤ -0.001
CC(=O)N(CC(O)CO)c1c(I)c(C(=O)NCCO)c(I)c(C(=O)NCC(O)CO)c1I (stereo not given),scaled lipid accumulation score,[1],≤ 0
O=C(OC[C@@H]1O[C@H]1c1ccccc1)Oc1ccc([N+](=O)[O-])cc1,scaled lipid accumulation score,[3],≤ 0
CCCCC[C@H](O)/C=C/[C@@H]1[C@@H](CC(=O)CCCCC(=O)O)[C@@H](O)C[C@H]1O [6-keto Prostaglandin F1.alpha.],scaled lipid accumulation score,[3],≤ 0
CCCCC[C@H](O)/C=C/[C@@H]1[C@@H](CC(=O)CCCCC(=O)O)[C@@H](O)C[C@H]1O [6-Keto-prostaglandin F1a],scaled lipid accumulation score,[3],≤ -0.021
COc1c/c(=C2\C=c3ccccc3=N2)[nH]/c1=C\c1[nH]c(C)cc1C [Obatoclax Mesylate (GX15-070)],scaled lipid accumulation score,[2],0.602
same,scaled lipid accumulation score,[1],0.617
